From PubChem BioAssay
CYP2C9 activ: activators of human CYP2C9; activation factor at 5 µM; P11712; 96,000 compounds, 1.4% hits; recombinant CYP2C9, luciferin-H conversion, luminescence; stronger effect = higher value; factor 1 = untreated enzyme, 0 = blocked;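 active = activation factor of 2 or more for CYP2C9 at a 5 µM dose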;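 also: 0 = sulfaphenazole-blocked wells and 1 = vehicle-only wells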
Plk1 PBD FP: inhibitors of human Plk1 polo box domain binding; AID 693; P53350; 97,000 compounds, 0.13% hits; inhibition, %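 (tested at about 20 µM)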; Plk1 PBD phosphopeptide binding, fluorescence polarization; in the data active = inhibition above about 34%, passing the limit was not always enough
Target sequence (P53350 whole entry, looked up, the tested form may be a part): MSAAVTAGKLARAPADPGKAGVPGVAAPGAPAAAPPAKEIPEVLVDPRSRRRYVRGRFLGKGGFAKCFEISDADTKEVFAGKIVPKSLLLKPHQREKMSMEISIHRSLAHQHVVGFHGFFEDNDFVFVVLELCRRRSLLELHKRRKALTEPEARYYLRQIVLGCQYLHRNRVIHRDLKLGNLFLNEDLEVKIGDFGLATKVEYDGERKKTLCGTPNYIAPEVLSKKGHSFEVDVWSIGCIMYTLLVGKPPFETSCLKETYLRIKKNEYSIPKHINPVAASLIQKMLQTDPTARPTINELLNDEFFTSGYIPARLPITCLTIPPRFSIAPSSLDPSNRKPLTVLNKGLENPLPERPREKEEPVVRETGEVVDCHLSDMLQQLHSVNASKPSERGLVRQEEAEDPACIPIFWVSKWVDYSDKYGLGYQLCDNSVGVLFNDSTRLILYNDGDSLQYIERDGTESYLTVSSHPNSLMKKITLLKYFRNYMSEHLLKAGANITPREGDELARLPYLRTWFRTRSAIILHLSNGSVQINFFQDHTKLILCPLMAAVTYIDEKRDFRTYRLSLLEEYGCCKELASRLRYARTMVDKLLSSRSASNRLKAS
PLK1 inh: blocks human PLK1 kinase activity; P53350; recombinant PLK1 kinase, TR-FRET peptide phosphorylation; inhibition, % at 10 µM; 97,000 compounds, 0.53% hits; AID 619;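 active = inhibition of 50% or more in the single-concentration screen; inactive = inhibition below 50%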;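 also: 0% = DMSO max control and 100% = H-89 dihydrochloride min control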
CYP2C19 inhib: blocks human cytochrome P450 2C19; P33261; CYP2C19 Supersomes, luciferin-H EGE luminescence, 30 min; inhibition, % at 5 µM; 96,000 compounds, 21% hits; AID 778;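 active = CYP2C19 inhibition above a set limit at 5 µM in the primary screen, cut at about 50% in these data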;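 also: plate controls were negative control wells for no effect and 2.5 mM tranylcypromine positive control for full effect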
CYP2C19 activ: increases human CYP2C19 enzyme activity; recombinant CYP2C19, luciferin-H EGE luminescence; stronger effect = higher value; 0 = fully inhibited enzyme, 1 = untreated enzyme; activation factor at 5 µM; 96,000 tested, under 10 active; AID 1025;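 active = activation factor of at least 2 at 5 µM in the primary screen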;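 also: 0 = wells with 2.5 mM tranylcypromine and 1 = vehicle-only wells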
CYP2C9 inh: inhibitors of human CYP2C9. P11712. CYP2C9 Supersomes, luciferin-H conversion, luminescence. inhibition, % at 5 µM. 96,000 compounds, 20% hits;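 active = blocking of liver enzyme CYP2C9 beyond about 50% at 5 µM, limit read from the data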
Starred values were filed as active, the others as inactive; / = no result given. Hits are enriched below; roughly 28% of the tested compounds scored in any of these assays.

SMILES | CYP2C9 activ | Plk1 PBD FP | PLK1 inh | CYP2C19 inhib | CYP2C19 activ | CYP2C9 inh
Cc1cccc(-c2noc(CN(C(=O)c3c(-c4ccccc4Cl)noc3C)C(C)C)n2)c1 | 0.4 | 0 | -13 | 91* | 0.1 | 63*
CC(CCc1ccccc1)NC(=O)c1cccs1 (configuration not stated) | 0.3 | -12 | -9 | 57* | 0.4 | 72*
CC(C)CNC(=O)CSc1nc(-c2cccs2)cc(C(F)(F)F)n1 | / | 3 | -9 | / | / | /
O=C(NCc1ccco1)C1CCN(C(=O)c2cc3sccc3n2Cc2ccc(Cl)cc2)CC1 | 0.2 | -11 | -6 | 65* | 0.4 | 77*
CC(C)NC(=O)CCCOc1ccc(Cl)cc1Cl | 0.8 | -10 | 0 | 59* | 0.4 | 25
CN(C)c1ccnc(Oc2ccc(Cl)cc2)c1C#N | 0.6 | -11 | -12 | 22 | 0.8 | 37
CC(C)NC(=O)CCNS(=O)(=O)c1ccc(Br)cc1 | 1.8 | 6 | -3 | 50* | 0.5 | -76
COc1ccc(-c2n[nH]c(C)c2-c2cc(OC)ccc2O)cc1 | 0.1 | 1 | -11 | 100* | 0 | 91*
O=C(Nc1ccc(F)cc1)N1CCOCC1 | 0.9 | -16 | -3 | 1 | 1 | 7
Cc1ccc(OCc2nnc(SCC(=O)C(C)(C)C)n2Cc2ccco2)cc1 | 0.3 | -6 | 12 | 20 | 0.8 | 74*
CC(C)(C)c1ccc(COn2c(=O)c(-c3ccco3)[n+]([O-])c3ccccc32)cc1 | 1.1 | -7 | -12 | 6 | 0.9 | -8
O=C(c1ccc(Cl)s1)N1CCN(c2nc3ccccc3s2)CC1 | 0.9 | 20 | -15 | 17 | 0.8 | 14
O=c1c2ccccc2nnn1CSc1nnc2ccccn12 | 1.1 | 2 | -1 | 48 | 0.5 | -9
c1ccc2c(c1)oc1c(N3CCN(Cc4ccc5c(c4)OCO5)CC3)ncnc12 | 0.1 | -9 | 2 | 82* | 0.2 | 86*
O=C(Nc1ccc2oc(=O)ccc2c1)c1cccnc1 | / | -3 | -6 | / | / | /
C=CCc1ccc(OCC(O)CN2CCC(Cc3ccccc3)CC2)c(OC)c1 (configuration not stated) | 1.1 | -7 | -3 | 55* | 0.5 | -7
CC1(C)NC(=O)N(CC(O)COC2CCCCC2)C1=O (configuration not stated) | 0.6 | -20 | 7 | 82* | 0.2 | 42
CCOC(=O)N1CCC(N2CC34C=CC(O3)C(C(=O)Nc3ccc(C(C)C)cc3)C4C2=O)CC1 (configuration not stated) | 0.2 | 7 | -22 | 16 | 0.8 | 76*
COc1cccc(-c2nnc3sc(-c4cccs4)nn23)c1 | 0.6 | / | / | 40 | 0.6 | 42
Cc1cc(-c2cccs2)n[nH]1 | 1.1 | / | / | 2 | 1 | -14
CCOC(=O)c1oc2ccccc2c1CN1CCN(c2ccccc2)CC1 | 0.5 | 8 | 2 | 52* | 0.5 | 48
O=C(CCCCn1c(=O)c2ccccc2n(Cc2ccc(Cl)cc2)c1=O)NCc1ccco1 | 0.7 | 22 | -11 | 18 | 0.8 | 30
CCOc1cc2[nH]c(=S)n(CCC(=O)NCc3ccc(OC)cc3)c(=O)c2cc1OCC | 0.3 | 21 | -12 | 3 | 1 | 73*
COC(=O)CSc1nc(N)c(C#N)c(C(C)C)c1C#N | 0.5 | 17 | -2 | 59* | 0.4 | 48
Cc1ccc(SC(C)c2nc(-c3ccncc3)no2)cc1 (configuration not stated) | 0 | -16 | 1 | 100* | 0 | 96*
SMILES | CYP2C9 activ | Plk1 PBD FP | PLK1 inh | CYP2C19 inhib | CYP2C19 activ | CYP2C9 inh
Cc1c(CC(=O)O)c(=O)oc2cc(OCc3nn[nH]n3)ccc12 | 1 | 21 | -5 | -12 | 1.1 | -2
CCOc1ccc(-c2[nH]ncc2Oc2ccccc2OC)c(O)c1 | 0 | -9 | -6 | 99* | 0 | 98*
COc1ccc(OC)c(C(C(=O)NCc2ccco2)N(C(=O)Cn2nnc3ccccc32)C2CC2)c1 (configuration not stated) | 0.9 | -18 | -15 | 49 | 0.5 | 9
O=C(CCS(=O)(=O)c1ccc(Cl)cc1)Oc1ccc2c(c1)OCO2 | 0.7 | / | / | 24 | 0.8 | 35
COc1ccccc1NC(=O)COC(=O)[C@@H]1CCCN1C(=O)c1cccs1 | 0.9 | 26 | -9 | 59* | 0.4 | 8
O=C(CSc1nc2ccsc2c(=O)n1NC(=O)c1ccccc1)Nc1nccs1 | / | -5 | 12 | / | / | /
Cc1cc(C)n(-c2nc(SCC(=O)Nc3nccs3)c3c4c(sc3n2)COC(C)(C)C4)n1 | 0.2 | -22 | -10 | 38 | 0.6 | 77*
CN(C)S(=O)(=O)c1cccc(C(=O)Nc2cc(Cl)ccc2O)c1 | 0.3 | -4 | -12 | 49 | 0.5 | 67*
Cc1nc(NC(=O)c2ccccc2)sc1-c1csc(Nc2ccc(Cl)cc2Cl)n1 | 0.9 | 1 | -14 | 65* | 0.3 | 11
Cc1nn(-c2nc3ccccc3[nH]2)c(N)c1-c1ccccc1 | / | 15 | -11 | / | / | /
CN(C)c1ccc(-c2ccncc2)cc1 | 0.5 | / | / | 98* | 0 | 50
COCC(=O)Nc1cc([N+](=O)[O-])ccc1C | 0.9 | 44 | -18 | 0 | 1 | 9
CCCc1cc(C(=O)NCC(C)C)no1 | 0.8 | -17 | -20 | 33 | 0.7 | 15
CCN(CC)S(=O)(=O)c1csc(C(=O)NCc2ccccc2)c1 | 0.6 | 11 | -4 | 18 | 0.8 | 45
COc1ccc(NS(=O)(=O)c2ccc(NC(=O)C3CCCO3)cc2)cc1 (configuration not stated) | 0.3 | -14 | -17 | 69* | 0.3 | 65*
CCOC(=O)C1=C(C)NC2=C(C(=O)CCC2)C1c1ccsc1 (configuration not stated) | 0.6 | -8 | -11 | 53* | 0.5 | 39
COc1ccccc1NC(=O)COc1ccc(/C=N/NC(=O)CSCc2ccc(Cl)cc2)cc1 | 0.3 | -7 | -7 | 63* | 0.4 | 66*
CCN(CC)CC(=O)Nc1ccc2c(c1)N(C(=O)CN(CC)CC)c1ccccc1CC2 | 0.3 | -10 | -6 | 12 | 0.9 | 70*
CC1CC(C)CN(CCCNC(=O)Cn2ncn3cccc3c2=O)C1 (configuration not stated) | 0.9 | 6 | -5 | -2 | 1 | 6
CC(C)n1c(C(O)c2ccc3c(c2)OCO3)nc2ccccc21 (configuration not stated) | 0.5 | / | / | 98* | 0 | 53*
O=C(Nc1ccc(NC(=O)C2CCCCC2)nc1)c1ccco1 | 0.7 | 7 | -2 | 61* | 0.4 | 32
CC1CCCN(C(=O)C2CCN(CC(C)c3ccccc3)CC2)C1 (configuration not stated) | / | 5 | -3 | / | / | /
Cc1ccc(-n2c(SCC(=O)N3CCCC3)nc3c(c2=O)SCC3)cc1 | 1 | / | / | -16 | 1.2 | -2
CCOC(=O)c1oc2ccccc2c1NC(=O)c1cc(OC)cc(OC)c1 | 0.9 | -20 | -6 | 8 | 0.9 | 13
Cc1cc(C)nc(NS(=O)(=O)c2ccc(Br)cc2)n1 | 1 | -7 | -11 | 20 | 0.8 | -4
COc1ccc(CNC(=O)CSc2ncnc3nc[nH]c23)cc1 | 0.8 | 4 | -1 | 61* | 0.4 | 17
